# PubChem BioAssay AID624305 (National Center for Advancing Translational Sciences (NCATS), 2012)
# Inconclusive results are not listed. Entries that show only a call come without a potency. Unmarked numbers belong to inactive results. The source made the active and inactive calls. The call rests on the fitted dose curve; in most records, active means well fitted activation curve with a large enough effect; inconclusive means small, poorly fitted or top-dose-only effect; inactive means no such curve, though single readings can be large or run the other way.
# Experiment: qHTS assay for re-activators of p53 using a Luc reporter: Hit Validation; further: nearly all actives have a fitted effect of over 75% in size
# Details: p53-responsive luciferase reporter cells, luminescence, H1299 line expressing heat-sensitive Ala138Val p53; series mostly up to 46.1 µM
# Summary of the method: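 H1299 (p53-null) cells stably carrying p53-A138V and a BP100-luciferase reporter, 1000 cells/well, treated 24 h at 37 deg C. Compounds at several concentrations, 1:5 dilution; nocodazole control; luminescence read after 10 min with detection reagent.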
# Potency means the concentration at half of the fitted maximal effect.
Compound,Potency,activation
CCOC(=O)NC1(Nc2ccc(C)cc2)Oc2ccccc2O1,16.4 µM (active),–
O=[N+]([O-])c1ccc(/C=N/NC(=S)Nc2ccccc2F)o1,inactive,–
O=C(/C(=N/N=C/c1ccc(O)c(O)c1)c1ccccc1)c1ccccc1,inactive,–
O=c1oc(-c2ccc(O)c(O)c2)cc2cc(O)cc(O)c12,11.6 µM (active),–
OC1(C2(O)CC(c3ccccc3)ON2)CCCCC1 (stereo not drawn),inactive,–
N/C(=N\OC(=O)c1ccccc1Cl)c1ccc(Cl)cc1,9.2 µM (active),–
OC(COc1ccc2cc(Br)ccc2c1)CN1CCCC1 (stereo not drawn),inactive,–
COc1ccc(C2=NN(C(C#N)c3ccc(OC)cc3)C(c3ccccc3)C2)cc1 (stereo not drawn),14.6 µM (active),–
C(=N\Nc1nc2ccccc2s1)/c1ccc2c(c1)OCO2,2.59 µM (active),–
Oc1[nH]c2ccccc2c1C=Nc1ccc2c(c1)OCCO2,0.326 µM (active),–
Cc1cc(NC(=O)c2c(F)c(F)c(F)c(F)c2F)no1,inactive,–
O=C(N/N=C/C1C(c2ccccc2)C1(Cl)Cl)c1cccc(Cl)c1 (stereo not drawn),inactive,–
O=C(c1cccc(Br)c1)c1coc2ccc(O)cc12,23.1 µM (active),–
Cc1ccc(NC(=S)NC(=O)c2cccs2)cc1F,9.2 µM (active),–
O=C(CN1C(=O)COc2ccccc21)Nc1ccc(F)cc1,inactive,–
O=C(NC(=S)Nc1cccc(O)c1)C1CCCCC1,14.6 µM (active),–
O=C(NCCCNC1CCCCC1)c1ccc(/C=N/O)nc1,inactive,–
CCOC(=O)CC(=O)Nc1ccc(C(=O)OCC)cc1,inactive,–
CC(C)N1CCc2c(sc(NC(=S)NC(=O)c3ccccc3)c2C#N)C1,–,7.78% [at 9.22 µM]

Compound,Potency,activation
CCC(=O)c1ccc(OC(=O)Cc2ccc(OC)cc2)cc1,inactive,–
Cc1nn(-c2ccccc2)c(N)c1Sc1ccc([N+](=O)[O-])cc1,inactive,–
COc1ccccc1NS(=O)(=O)c1ccc(C(=O)Nc2ncccc2O)cc1,inactive,–
O=C(O)/C=C/c1nc(-c2ccccc2)n2ccccc12,inactive,–
CC(=O)c1ccc(N2Cc3ccccc3C2=NC(=O)c2cccs2)cc1,inactive,–
CCOC(=O)N1CCN(S(=O)(=O)c2ccc(C(=O)NNc3nc4c(C)cc(C)cc4s3)cc2)CC1,inactive,–
Cc1cccc(-c2noc(CCC(=O)N3CCN(c4cc(C)ccc4C)CC3)n2)c1,23.1 µM (active),–
O=C(N/N=C\c1cccc(Cl)c1)c1n[nH]c2c1CCCC2,4.11 µM (active),–
CCOP(=O)(OCC)C(NC(=O)Nc1ccccc1)C(N)=O (stereo not drawn),inactive,–
COc1ccc2nc(NC(=O)Nc3ccccc3OC)sc2c1,9.2 µM (active),–
O=C(Nc1cccc(N=Cc2cc(Cl)cc(Br)c2O)c1)c1ccco1,inactive,–
S=c1[nH]nc(-c2ccco2)n1Cc1ccccc1,inactive,–
Cc1ccc(S(=O)(=O)NCCOc2nc(N(C)C)nc(N3CCOCC3)n2)cc1,inactive,–
CC(=O)N/C(=C/c1ccc2c(c1)OCO2)C(=O)Nc1ccccc1,inactive,–
CN(NC1CC(=O)N(c2ccccc2)C1=O)c1ccccc1 (stereo not drawn),inactive,–
COc1cc(NC(=O)CN2CCCCC2)c(C)cc1[N+](=O)[O-],–,9.16% [at 9.22 µM]
c1ccc2sc(-c3ccc4c(c3)OCO4)nc2c1,2.31 µM (active),–
Cc1ccc(NC(=S)NC(=O)C2CCCC2)c(Br)c1,3.66 µM (active),–
Oc1ccccc1-c1cc(-c2ccccc2)n[nH]1,3.66 µM (active),–
